High-throughput results: PubChem BioAssay, National Center for Advancing Translational Sciences (NCATS)
Hits are enriched below; roughly 14% of the tested compounds scored in any of these assays.
CRE Fsk mod = modulators of forskolin-stimulated CRE signaling in CHO cells. 71,000 tested, 2.5% active. CHO CRE-bla reporter (cAMP response element driving beta-lactamase), forskolin EC10, beta-lactamase ratio. Potency, µM (titrated, usually from 38.2 µM), without a hit: at the highest dose activity change, negative = inhibition, hits mostly activators. AID 662; active = well fitted activation curve with a large enough effect in the signal ratio, with a control signal flat, not every such curve was filed as active; inconclusive = small, poorly fitted or top-dose-only effect, or effect the other way, or a change in a side signal; the % refers to the signal ratio; also: potency is read from the fitted curve at half-maximal effect; % of control where 0% means no effect
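qHTS titration format; CRE-bla CHO reporter; stimulus EC10 NKH 477, a water-soluble forskolin. Read: CCF4 460/530 nm ratio. Potency expressed as AC50 for activators or inhibitors.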
AID923 = qHTS Assay for Allosteric/Competitive Inhibitors of Caspase-1: Spectroscopic Profiling in AFC Spectral Region | 75,000 tested, 1.1% active | compound fluorescence, AFC spectral region (405/520 nm) | Potency, µM (top dose mostly 57.5 µM), inactives show top-dose fluorescence increase, usual class: activators; also: potency is read from the fitted curve at half-maximal effect; 0% is about no effect
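Compound autofluorescence profiled at 405 nm ex/520 nm em during kinetic caspase 1 run (50 nM enzyme, 5 uM Ac-WEHD-AFC, HEPES pH 7.5, 10 mM DTT). Titration up to 57 uM; baseline from regression intercept, normalized to AFC standard curve.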
HADH2 inhib = HADH2 (human) dehydrogenase inhibition; Q99714; recombinant HADH2, NADH fluorescence, beta-hydroxybutyryl-CoA; Potency, µM (titrated, usually from 57.1 µM), without a hit: top-dose activity change, negative = inhibition, usual class: inhibitors; 73,000 tested, 3.4% active; also: potency is read from the fitted curve at half-maximal effect; % is scaled to controls: 0 for no effect and ±100 for the full control effect; nearly all actives have a fitted effect of over 60% in size
Target sequence (Q99714 whole entry, looked up, one chain of several): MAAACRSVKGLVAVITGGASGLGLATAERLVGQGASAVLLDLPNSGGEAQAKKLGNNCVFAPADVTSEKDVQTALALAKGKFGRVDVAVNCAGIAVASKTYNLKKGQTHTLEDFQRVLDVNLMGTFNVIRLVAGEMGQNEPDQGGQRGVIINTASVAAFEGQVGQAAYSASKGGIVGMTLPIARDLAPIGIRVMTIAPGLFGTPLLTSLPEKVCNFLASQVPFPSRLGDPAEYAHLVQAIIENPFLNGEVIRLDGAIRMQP
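Buffer 100 mM Tris-HCl pH 9.0/0.01% Tween-20; HADH2 20 nM; NAD+ 1 mM; beta-hydroxybutyryl-CoA 90 uM (all final). 15 min cpd preincubation, RT.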
4-MU autofl = 4-MU region autofluorescence. max dye-equivalent concentration, M. 59,000 tested, 11% active. compound autofluorescence, 340/450 nm, 4-MU equivalents; active compounds read high; in the data active = max dye-equivalent concentration above about 10 nM; inconclusive = mostly about 1.1 nM to 9.6 nM
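Intrinsic fluorescence at 340/450 nm (ex/em) was read after 15 min at room temperature in pH 8.0, 100 mM Tris. Each compound concentration expressed as 4-MU-equivalent concentration from a six-point 4-MU standard series on each plate.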
A350 fluor = compounds fluorescent in Alexa 350 spectral region; Compound autofluorescence, 340/450 nm, Alexa 350 dye-equivalents; active compounds read high; max dye-equivalent concentration, M; 59,000 tested, 11% active; AID 590; in the data active = max dye-equivalent concentration above about 10 nM; inconclusive = mostly about 1.1 nM to 9.6 nM
HSD17B inhib = HSD17B dehydrogenase inhibition | Q99714 | recombinant HSD17B10, NADH fluorescence kinetic | Potency, µM (doses to about 57.1 µM), without a hit: at the highest dose activity change, negative = inhibition, hits mostly inhibitors | 75,000 tested, 7.6% active;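 also: the protocol describes HADH2 (HSD17B10) and not the HSD17B4 of the title; potency is read from the fitted curve at half-maximal effect; % is scaled to controls: 0 for no effect and ±100 for the full control effect; nearly all actives have a fitted effect of over 70% in size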
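Activity followed as NADH fluorescence increase (ex 360, em 450 nm) every 30 seconds for 4 min, using final 90 uM beta-hydroxybutyryl CoA and 1 mM NAD+. Recombinant His-tagged enzyme, 20 nM, pH 9.0 Tris buffer, 15 min compound preincubation.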
CHO via 24h = CHO cell toxicity at 24 h by ATP luminescence | shares compounds with CRE Fsk mod | CRE-bla CHO viability, ATP luminescence, 24 h | activity, negative = viability loss, % at 46.1 µM | 120 tested, under 10 active
CHO tox 40h = CHO cell toxicity at 40 h by ATP luminescence; CRE-bla CHO viability, ATP luminescence, 40 h; Potency, µM, inactives show max response, most hits filed as inhibitors; AID 906; shares compounds with CRE Fsk mod; 120 tested, under 10 active
CRE-luc potent = confirmation of CRE signaling potentiators in HEK293 CREB reporter cells; AID 907; Potency, µM (top dose mostly 38.3 µM), inactives show at the highest dose activity, positive = activation, usual class: activators; 120 tested, 80% active; HEK293 CRE-luc2P, NKH477 EC10 potentiation, luminescence, 4 h; shares compounds with CRE Fsk mod
Numbers without * were called inactive; i = inactive; ? = inconclusive; · = no result given; [ ] = dose if it differs, or a comment. Unless noted, calls follow the shape of the dose curve; as a rule, active = well fitted curve in the direction sought with a large enough effect; inconclusive = small, poorly fitted or top-dose-only effect, or another doubt; inactive = no such curve, though single readings can be large; an effect the other way counts as inactive or inconclusive.

SMILES | CRE Fsk mod | AID923 | HADH2 inhib | 4-MU autofl | A350 fluor | HSD17B inhib | others
C[C@@H](CO)NC(=O)[C@@H]1C=C2c3cccc4[nH]cc(c34)C[C@H]2N(C)C1 | · | ? | · | · | · | 32µM*
CCCCn1c(O)c(C(CC)=NCCc2ccccc2)c(=O)[nH]c1=O | 10µM* | 1% | -4% | i | i | -3%
N[C@H](CCl)C(=O)O | -9% | -3% | 11% | i | i | 11%
CCc1c(C)c2ccc(OCC(N)=O)cc2oc1=O | 20% | 1% | 4µM* | ? | ? | 32µM*
ClC1=C(Cl)C2(Cl)C3C(Cl)C(Cl)CC3C1(Cl)C2(Cl)Cl (stereo not given) | ? | -1% | -4% | · | · | -4%
N[C@@H]1CCc2cc(O)c(O)cc2C1 | 2% | 0% | 0.79µM* | 1.8e-08M* | 1.7e-08M* | 4µM*
NS(=O)(=O)c1ccc(-c2ccc([As](=O)(O)O)cc2)cc1 | 6%[7.6 µM] | 0%[11.5 µM] | 25%[11.4 µM] | i | i | 7%[11.4 µM]
CN(C)CCCc1cccnc1 | 4%[7.6 µM] | -1%[11.5 µM] | 4%[11.4 µM] | i | i | 4%[11.4 µM]
CC(CO)NC(=O)C1C=C2c3cccc4[nH]cc(c34)C[C@H]2N(C)C1 (stereo not given in full) | · | -3% | · | · | · | 32µM*
Cc1cc2c(C(C)C)c(O)c(O)c(C=O)c2c(O)c1-c1c(C)cc2c(C(C)C)c(O)c(O)c(C=O)c2c1O | ? | -3% | 5µM* | i | i | 5µM*
CCCCn1c(O)c(C=NC2CC3CCC2(C)C3(C)C)c(=O)[nH]c1=O (stereo not given) | 13µM* | 7% | 1% | 1.6e-07M* | 1.5e-07M* | -19%
CC(=NCCCN1CCOCC1)c1c(O)n(Cc2ccccc2)c(=O)[nH]c1=O | ? | 0% | 3% | 1.4e-08M* | 1.8e-08M* | -3%
CC(C)[C@@]1(NC(=O)[C@@H]2C[C@H]3c4cccc5[nH]cc(c45)C[C@@H]3N(C)C2)O[C@@]2(O)[C@H]3CCCN3C(=O)[C@@H](Cc3ccccc3)N2C1=O | -26% | · | 0% | i | i | ·
CC(=O)Nc1ccc(OC(=O)c2ccccc2N)cc1 | -6% | -1% | ? | · | · | ?
CC(C)c1cccc(C(C)C)c1O | 2% | -2% | -5% | 1.5e-07M* | 1.2e-07M* | -5%
CCCCn1c(O)c(C=Nc2c(C)n(C)n(-c3ccccc3)c2=O)c(=O)[nH]c1=O | -7% | -3% | 24% | 3.1e-07M* | 2.9e-07M* | 5%
CCc1ccc(OCCCN=C(C)c2c(O)n(C)c(=O)n(C)c2=O)cc1 | -16% | 2% | -10% | · | · | -14%
CC(C)=C[C@H]1[C@@H](C(=O)OCc2cc3c(cc2Cl)OCO3)C1(C)C | 3%[7.6 µM] | 0%[11.5 µM] | 5%[11.4 µM] | i | i | 8%[11.4 µM]
O=C(CCCN1CCC2(CC1)C(=O)N(CCc1ccc(N=C=S)cc1)CN2c1ccccc1)c1ccc(F)cc1 | ? | · | -14% | i | i | ·
CCC(=NCCCN1CCOCC1)c1c(O)n(Cc2ccccc2)c(=O)[nH]c1=O | ? | 0% | 7% | i | i | 10%
CCC(=NCCN1CCOCC1)c1c(O)n(-c2ccccc2C)c(=O)[nH]c1=O | -2% | -1% | 3.2µM* | i | i | -16%
CN(C)C(=S)SSC(=S)N(C)C | ? | 7% | 0.05µM* | · | · | 13µM*
CCOC(=O)c1ccccc1C(=O)OCC | -7% | -2% | -14% | · | · | 4%
CN(C)[C@@H]1C(=O)C(C(N)=O)=C(O)[C@]2(O)C(=O)C3=C(O)c4c(O)cccc4[C@@](C)(O)[C@H]3[C@H](O)[C@@H]12 | -2%[17.1 µM] | -3%[25.7 µM] | 6.3µM* | 3e-08M* | 2.9e-08M* | 13µM*
CCN(CC)C(=O)N[C@H]1C[C@H]2c3cccc4[nH]cc(c34)C[C@@H]2N(C)C1 | 3% | -1% | 0% | i | i | ?
SMILES | CRE Fsk mod | AID923 | HADH2 inhib | 4-MU autofl | A350 fluor | HSD17B inhib | others
COc1ccc(N=C(C)c2c(O)n(C)c(=O)n(C)c2=O)c(OC)c1 | ? | 0% | 10% | i | i | 1% | CHO via 24h=-3;CHO tox 40h=-13%;CRE-luc potent=13µM*
O=C(O)C1Sc2[nH]c(=O)sc2C2c3cc(Cl)ccc3OC(=O)C12 (stereo not given) | -4% | 5% | 20µM* | i | ? | 20µM*
C[C@H]1C(=O)O[C@H]2CCN3CC=C(COC(=O)[C@](C)(O)[C@@]1(C)O)[C@H]23 | 5% | · | -4% | i | i | ·
CC[C@H]1CN2CC[C@@H]1C[C@@H]2[C@H](O)c1ccnc2ccccc12 | ? | · | 2% | i | i | ·
CC1=CC(=O)c2c(O)cccc2C1=O | · | 3% | · | · | · | 13µM*
Cn1c(O)c(C=NCCOc2ccc(Cl)cc2)c(=O)n(C)c1=O | 10µM* | -1% | -4% | · | · | 4% | CHO via 24h=1;CHO tox 40h=-13%;CRE-luc potent=13µM*
CC(C)(C)c1ccc(O)c(C[N+](C)(C)C)c1 | 4%[7.6 µM] | 0%[11.5 µM] | 7%[11.4 µM] | i | i | 6%[11.4 µM]
Nc1ccccc1C(=O)OCCOc1ccccc1 | -9% | -1% | 2% | 5.7e-08M* | 6.6e-08M* | 32µM*
CC(C)N[C@@H](C)Cc1ccc(I)cc1 | -6% | 0% | 5% | 1.7e-08M* | 1.5e-08M* | 3%
O=CN1C[C@H]2C[C@@H](C1)c1cccc(=O)n1C2 | -17% | · | -5% | i | i | ·
Cc1cc(C(=O)N2CCC3(CC2)OCCO3)cs1 | -6% | 1% | -3% | i | i | 6%
Cn1c(=O)c2[nH]cnc2n(C)c1=O.[CH2-][C@H](Cc1cccc2cc(C(=O)O)c(=O)oc12)OC.[Hg].[OH-] | -6%[7.6 µM] | -1%[11.5 µM] | 1%[11.4 µM] | i | i | ?
Nc1ccccc1C(=O)O | -4% | 1% | 40µM* | · | · | 32µM*
O=C(OC1Cc2c(O)cc(O)cc2OC1c1cc(O)c(O)c(O)c1)c1cc(O)c(O)c(O)c1 (stereo not given) | · | -1% | · | · | · | 7.9µM*
Cc1ccc2cc3cc(C(=O)N4CCC5(CC4)OCCO5)oc3nc2c1 | 1% | 1% | 25µM* | 1.3e-08M* | 1.2e-08M* | 13µM*
CC(=NCCN1CCOCC1)c1c(O)n(-c2ccccc2C)c(=O)[nH]c1=O | -2% | 3% | 7% | i | i | -8%
CCN(CC)C(=O)N[C@H]1C=C2c3cccc4[nH]cc(c34)C[C@@H]2N(C)C1 | -7%[17.1 µM] | 8%[25.7 µM] | 16µM* | 5.2e-08M* | 4.7e-08M* | 13µM*
CN1CCc2nc3sc(C#N)c(N)c3c(-c3cccs3)c2C1 | · | · | · | 1.1e-08M* | 1.4e-08M* | ·
